Test [1] deals with Aryl hydrocarbon receptor (Homo sapiens) (UniProt P35869). The test is described as follows: qHTS assay to identify small molecule that activate the aryl hydrocarbon receptor (AhR) signaling pathway (AID 743085). Further: nearly all actives have a fitted effect of over 15% in size. Further: potency means the concentration at half of the fitted maximal effect.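 On activation: HG2L7.5c1 human HepG2 liver cells with stably integrated DRE-driven firefly reporter; series mostly up to about 70 µM.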 An outline of the steps:
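Measured in HG2L7.5c1 cells: CellTiter-Fluor signal (30 min incubation, 37C) for viability, then luciferase luminescence (30 min, room temperature). Compound contact time was 24 h at 37C, following a 5 h pre-incubation.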

Test [2] is described as follows: qHTS assay for small molecule agonists of the antioxidant response element (ARE) signaling pathway - cell viability counter screen (AID 743203; calls by dose curve; further: nearly all actives have a fitted effect of over 55% in size; further: potency means the concentration at half of the fitted maximal effect). An outline of the steps: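 Viability counter screen: CellTiter-Glo luminescence, read after 30 min at room temperature, in ARE-bla HepG2 wells. Compound exposure lasted 16 h at 37C/5% CO2, following a 5 h pre-incubation of the cells after plating.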
On the technique in general: qHTS replaces the single test concentration by a dilution series.

A short description of test [3]: qHTS assay for small molecule activators of the heat shock response signaling pathway - cell viability counter screen (AID 743209). Further: nearly all actives have a fitted effect of over 50% in size. Further: potency means the concentration at half of the fitted maximal effect. The method, boiled down: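 Cytotoxicity counter screen run in the same wells as the heat-shock bla reporter assay: HeLa HSE-bla cells, 5 h compound exposure at 37 C, viability read by CellTiter-Glo luminescence.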
Test [4] can be described thus: qHTS assay to identify small molecule agonists of the peroxisome proliferator-activated receptor delta (PPARd) signaling pathway - cell viability counter screen (AID 743211). Further: nearly all actives have a fitted effect of over 55% in size. Further: potency means the concentration at half of the fitted maximal effect. The method, boiled down: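 Following 5 h plating at 37 C and 5% CO2, PPARd UAS-bla HEK293H cells took up test compounds for 17 h. Viability was quantified by luminescence 30 min after CellTiter-Glo addition at room temperature.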

Test [5] can be described thus: qHTS assay to identify small molecule antagonists of the peroxisome proliferator-activated receptor gamma (PPARg) signaling pathway - cell viability counter screen (AID 743194). Further: nearly all actives have a fitted effect of over 55% in size. Further: potency means the concentration at half of the fitted maximal effect. An outline of the steps:
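Viability was measured as CellTiter-Glo luminescence in GeneBLAzer PPARg UAS-bla HEK293H cells. These cells had been exposed 17 h at 37 C to compounds together with rosiglitazone at 50 nM final, with the beta-lactamase readout taken in the same wells.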

Test [6] is described as follows: qHTS assay for small molecule activators of the heat shock response signaling pathway (AID 743210; active means well fitted activation curve with a large enough effect in the signal ratio in the repeat runs, with a control signal flat, not every such curve was filed as active; the % refers to the signal ratio; further: potency means the concentration at half of the fitted maximal effect;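 on activation: HeLa cells with beta-lactamase reporter driven by heat shock elements; series mostly up to about 63 µM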). The method, boiled down:
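Fluorescence from a cleaved B/G FRET substrate (2.5 h, room temp) reports HSE-driven beta-lactamase in HeLa cells treated 5 h at 37 C with DMSO-dissolved compounds.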

For test [7], the target named is Peroxisome proliferator-activated receptor gamma (Homo sapiens) (UniProt P37231). As to the kind of experiment: qHTS assay to identify small molecule antagonists of the peroxisome proliferator-activated receptor gamma (PPARg) signaling pathway (AID 743191; calls by dose curve; further: nearly all actives have a fitted effect of over 30% in size; further: potency means the concentration at half of the fitted maximal effect). The method, boiled down: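 Beta-lactamase reporter under UAS control in HEK293H PPARg-bla cells; compound treatment 17 h at 37C. Read-out: fluorescence intensity after 1 h room-temperature incubation with LiveBLAzer B/G FRET substrate.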
Peroxisome proliferator-activated receptor gamma (Homo sapiens), sequence (P37231 whole entry, looked up): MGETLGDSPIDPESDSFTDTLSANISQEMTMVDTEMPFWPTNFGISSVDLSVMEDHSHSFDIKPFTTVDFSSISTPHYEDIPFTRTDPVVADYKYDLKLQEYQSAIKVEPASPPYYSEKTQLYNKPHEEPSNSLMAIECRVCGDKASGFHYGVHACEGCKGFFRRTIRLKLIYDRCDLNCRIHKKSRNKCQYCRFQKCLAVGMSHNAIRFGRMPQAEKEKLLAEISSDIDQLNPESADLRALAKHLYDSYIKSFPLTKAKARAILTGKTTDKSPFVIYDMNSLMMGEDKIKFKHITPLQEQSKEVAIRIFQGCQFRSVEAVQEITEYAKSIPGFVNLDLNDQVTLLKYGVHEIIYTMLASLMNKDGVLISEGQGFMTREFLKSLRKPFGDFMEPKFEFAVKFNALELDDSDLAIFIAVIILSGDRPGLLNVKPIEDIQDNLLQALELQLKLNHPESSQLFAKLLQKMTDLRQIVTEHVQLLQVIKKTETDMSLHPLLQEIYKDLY

The nature of test [8]: qHTS assay for small molecule agonists of the antioxidant response element (ARE) signaling pathway (AID 743202; active means well fitted activation curve with a large enough effect in the signal ratio in the repeat runs, not every such curve was filed as active; the % refers to the signal ratio; further: potency means the concentration at half of the fitted maximal effect). The method, boiled down: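 Beta-lactamase reporter activity, read as fluorescence intensity, reflects ARE/Nrf2 pathway induction in HepG2 cells after 16 h compound exposure at 37 C; substrate loading was 2 h at room temperature.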
The nature of test [9]: qHTS assay to identify small molecule that activate the aryl hydrocarbon receptor (AhR) signaling pathway - cell viability counter screen (AID 743086). Further: nearly all actives have a fitted effect of over 45% in size. Further: potency means the concentration at half of the fitted maximal effect. The method, boiled down: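 Cytotoxicity counter screen: CellTiter-Fluor signal (30 min, 37 C) in 4000 HepG2 cells/well carrying the DRE-luciferase reporter, following 24 h compound exposure at 37 C.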
The target in test [10] is Peroxisome proliferator-activated receptor gamma (Homo sapiens) (UniProt P37231). As to the kind of experiment: qHTS assay to identify small molecule agonists of the peroxisome proliferator-activated receptor gamma (PPARg) signaling pathway (AID 743094; active means well fitted activation curve with a large enough effect in the signal ratio in the repeat runs, not every such curve was filed as active; the % refers to the signal ratio). The method, boiled down:
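Agonist activity was taken from a beta-lactamase reporter (FRET substrate, 1 h at room temperature) in HEK293H cells carrying a PPARg UAS-bla construct. Compounds in DMSO were incubated 17 h at 37C after a 5 h cell pre-incubation.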

Several values for one entry are separate records, joined by “and”; a condition that tells them apart may be missing. Equal values may be shown once. Records with an inconclusive call do not appear. More than one record can exist for a structure, and the calls need not agree. Activity calls are given as the source filed them. Unless noted, the call rests on the fitted dose curve; in most records, active means well fitted curve in the direction sought with a large enough effect in the repeat runs; inconclusive means weak or mixed curves; inactive means no such curve, though single readings can be large; an effect the other way counts as inactive or inconclusive.

Aryl hydrocarbon receptor (Homo sapiens), sequence (P35869 whole entry, looked up): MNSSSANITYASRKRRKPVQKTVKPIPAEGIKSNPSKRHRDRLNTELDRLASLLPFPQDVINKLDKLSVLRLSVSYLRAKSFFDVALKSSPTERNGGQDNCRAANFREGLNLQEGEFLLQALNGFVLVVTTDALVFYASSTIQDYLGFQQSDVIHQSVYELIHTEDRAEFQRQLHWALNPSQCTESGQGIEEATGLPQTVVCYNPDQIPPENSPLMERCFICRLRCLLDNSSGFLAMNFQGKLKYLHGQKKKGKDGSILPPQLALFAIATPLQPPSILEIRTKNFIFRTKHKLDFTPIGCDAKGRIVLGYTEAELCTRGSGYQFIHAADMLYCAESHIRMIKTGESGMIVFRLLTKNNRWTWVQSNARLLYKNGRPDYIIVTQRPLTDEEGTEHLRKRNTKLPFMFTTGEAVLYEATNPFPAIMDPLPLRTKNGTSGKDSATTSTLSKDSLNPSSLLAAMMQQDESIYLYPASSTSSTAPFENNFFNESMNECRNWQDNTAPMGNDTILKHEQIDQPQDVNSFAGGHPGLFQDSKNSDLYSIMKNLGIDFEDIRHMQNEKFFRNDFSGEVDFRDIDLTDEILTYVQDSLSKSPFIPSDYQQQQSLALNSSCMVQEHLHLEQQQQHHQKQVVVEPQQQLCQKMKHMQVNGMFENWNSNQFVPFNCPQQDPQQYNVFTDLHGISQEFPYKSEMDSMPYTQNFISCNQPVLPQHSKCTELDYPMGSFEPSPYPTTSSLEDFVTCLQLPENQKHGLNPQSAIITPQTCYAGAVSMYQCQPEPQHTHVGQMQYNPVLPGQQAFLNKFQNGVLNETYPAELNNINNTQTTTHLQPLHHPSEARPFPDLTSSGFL

As for `CS(=O)(=O)CCNCc1ccc(-c2ccc3ncnc(Nc4ccc(OCc5cccc(F)c5)c(Cl)c4)c3c2)o1`, the Potency result in [1] is “inactive”. Besides, the Potency in [2] was 26.6 µM (active); in [3] it was 26.6 µM (active); in [4], 9.44 µM (active).
Regarding `COCCCC/C(=N\OCCN)c1ccc(C(F)(F)F)cc1`, the Potency entry in [1], in [5], in test [2], in [3] and in test [6] was “inactive” throughout. For the same compound, the Potency in test [4] is 23.7 µM (active).
As for `OCc1c[nH]c2ccccc12`, the results for the Potency in test [1] and in [7] were 5.14 µM (active) and 12.3 µM (active), respectively. Further, the Potency result in [2] and in test [3] was “inactive” throughout.
Consider `CSc1ccc(/C=C2/C(C)=C(CC(=O)O)c3cc(F)ccc32)cc1`, for which the Potency in test [1] is 9.44 µM (active). In addition, the Potency entry in test [2] and in test [3] was “inactive” throughout.
With `Cc1cccc(S(=O)(=O)O)c1C`, the Potency entry in test [1], in [5], in test [8], in [2], in test [3] and in [6] was “inactive” each time. In addition, the Potency result in [4] was “inactive”.
With `COc1ccc(CN2CCN(C(c3ccc(F)cc3)c3ccc(F)cc3)CC2)c(OC)c1OC`, the Potency entry in test [1], in test [2], in test [3] and in [6] was “inactive” in each case. The Potency in test [7] was 26.6 µM (active); in [5], 26.6 µM (active); in test [4], 29.8 µM (active).
`N=C1N=C(N)c2cc3ccccc3cc21`: the Potency in test [1] is 11.2 µM (active); in test [5], 54.9 µM (active); in test [2], 43.3 µM (active); in [3] it was 25.9 µM (active).
In the case of `S=c1[nH]c2ccccc2s1`, the Potency result in test [9], in test [2] and in test [4] was “inactive” throughout.
Turning to `CN1CCC(Nc2ncc3ncnc(Nc4ccc(F)c(Cl)c4)c3n2)CC1`, the values for the Potency in test [1], in test [6] and in test [4] were 13.3 µM (active), 13.9 µM (active) and 23.7 µM (active), respectively. Also, the Potency result in test [3] was “inactive”.
On to `Nc1ccc2cc(S(=O)(=O)O)cc(O)c2c1N=Nc1ccccc1C(F)(F)F`, for which the Potency entry in test [10], in [7], in test [5], in [8], in test [2] and in test [3] was “inactive” in each case. Besides, the Potency result in [6] and in [4] was “inactive” in each case.
In the case of `C=C(C)C(=O)OCC(O)COc1ccc(C(C)(C)c2ccc(OCC(O)COC(=O)C(=C)C)cc2)cc1` (stereo unspecified), the Potency entry in [9] and in test [2] was “inactive” each time. For the same compound, the Potency in test [4] is 54.9 µM (active).
For the compound `CCCCCCCCCOC(=O)c1ccc(O)cc1`, in [1], the Potency entry is “inactive”. Besides, the results for the Potency in [2], in [3] and in test [4] were 60.3 µM (active), 24.2 µM (active) and 27.1 µM (active), respectively.
Take `CCCCCCCCNC(C)C(O)c1ccc(SC(C)C)cc1` (stereo unspecified): the Potency was 23.7 µM (active) in [9]; 23.7 µM (active) in test [5]; 16.8 µM (active) in test [2]; 18.8 µM (active) in [3]; 9.44 µM (active) in test [4]. Also, in test [10], the Potency result is “inactive”.
For the compound `CCN(CC)CCNC(=O)c1c(C)[nH]c(/C=C2\C(=O)Nc3ccc(F)cc32)c1C`, the Potency in [9] is 11.9 µM (active); in test [5] it was 16.8 µM (active); in test [2] it was 29.8 µM (active); in test [4], 23.7 µM (active). In addition, in test [6], the Potency entry was “inactive”.
Consider `CCC1OCC(COc2ccc(Oc3ccccc3)cc2)O1` (stereo unspecified), for which the Potency result in test [9], in test [10], in [7], in [5], in test [2] and in test [4] was “inactive” each time. In [8], the Potency is 61.1 µM (active).
On to `CCOC(=O)/C=C(C)/C=C/C=C(C)/C=C/c1c(C)cc(OC)c(C)c1C`, for which the Potency result in test [9], in test [5], in [2], in test [3] and in [4] was “inactive” in each case.
In the case of `O=[N+]([O-])c1cc([N+](=O)[O-])c2ccc(S(=O)(=O)O)cc2c1O`, in test [9], the Potency is 24.2 µM (active). Besides, the Potency entry in test [5], in test [2], in [3] and in test [4] was “inactive” each time.
`CC1=C(/C=C/C(C)=C/C=C/C(C)=C/C=O)C(C)(C)CCC1`: the Potency entry in test [1] is “inactive”. The Potency in test [2] was 60.8 µM (active); in test [3] it was 34.5 µM (active); in test [4], 12.2 µM (active).
`CC(C)(C)CC(C)(C)c1ccc(O)c(Cc2ccc(Cl)cc2Cl)c1`: in test [9], the Potency entry is “inactive”. For the same compound, the figures for the Potency in test [2], in [3] and in test [4] were 13.3 µM (active), 23.7 µM (active) and 26.6 µM (active), respectively.
Turning to `Cc1cc(N)c(S(=O)(=O)O)cc1Cl`, the Potency entry in test [9], in test [8], in [2], in test [3], in test [6] and in test [4] was “inactive” throughout.
In the case of `Oc1c(Cl)cc(Cl)c2cccnc12`, in test [1], the Potency was 4.73 µM (active). Besides, in test [3], the Potency result is “inactive”.
With `Cc1cc(C2CCCCC2)n(O)c(=O)c1`, the Potency result in test [1] and in test [3] was “inactive” each time. Further, the Potency in test [4] is 5.31 µM (active).
As for `CC(NN)c1ccccc1` (stereo unspecified), the Potency result in test [9], in test [10], in test [7], in test [8], in test [2] and in test [3] was “inactive” in each case. Besides, the Potency result in test [6] and in [4] was “inactive” in each case.
Take `Cc1onc(-c2ccccc2Cl)c1C(=O)N[C@@H]1C(=O)N2[C@@H]1SC(C)(C)[C@@H]2C(=O)O`: the Potency entry in test [10], in test [7], in test [2], in test [3], in test [6] and in test [4] was “inactive” each time.
For the compound `Cc1[nH]nc2c1N=C(c1ccccc1Cl)c1cc([N+](=O)[O-])ccc1N2`, the Potency in test [9] is 48.6 µM (active); in [5], 38.9 µM (active); in [2], 15.4 µM (active); in test [3] it was 15.5 µM (active); in test [4], 5.49 µM (active).
With `O=c1[nH]sc2ccccc12`, the Potency entry in test [1] is “inactive”. Besides, the figures for the Potency in test [2], in test [3] and in test [4] were 30.6 µM (active), 54.9 µM (active) and 17.4 µM (active), respectively.
For the compound `Clc1ccccc1C(c1ccccc1)(c1ccccc1)n1ccnc1`, the Potency entry in [9] is “inactive and 54.5 µM (active)”; in test [5], 24.5 µM (active); in test [2], 30.6 µM (active); in test [4], 54.9 µM (active).

Source of the values: PubChem BioAssay (Tox21).
